{"source": "PubChem BioAssay (NCI)", "note": "Several values for one entry are separate records, joined by “and”; a condition that tells them apart may be missing. Identical values can stand only once. Compounds without any hit were thinned out: in the full panel of roughly 83,000, 20% have a hit.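 Single-dose data. Exposure time 48 hours. Values below 10 considered active.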 Activity calls are given as the source filed them.", "data": [{"system": "OVCAR-4 ovarian", "assay": "NCI-60 one-dose screen, 48 h (100 = growth as untreated, 0 = no growth, -100 = all killed)", "settings": "10 µM", "values": [{"smiles": "Cn1c(O)c(N=O)c(=O)n(C)c1=O", "growth": "116% (inactive) and 111% (inactive)"}, {"smiles": "NNc1ccccc1", "growth": "102% (inactive)"}, {"smiles": "COc1cc(/C=C/[N+](=O)[O-])cc(Br)c1OC", "growth": "60.3% (inactive)"}, {"smiles": "C[C@]12CC[C@H]3[C@@H](CCC4=CC(=O)CC[C@@H]43)[C@@H]1CC[C@@H]2OC(=O)N(CCCl)N=O", "growth": "84.8% (inactive)"}, {"smiles": "Cc1cc(C(C)(C)c2ccc(O)c(C)c2)ccc1O", "growth": "83.9% (inactive)"}, {"smiles": "CC[C@@H](C)[C@@H]1NC(=O)C(NC(=O)C(CC(C)C)N(C)C(=O)C2CCCN2C(=O)C(C)O)C(C)OC(=O)C(Cc2ccc(OC)cc2)N(C)C(=O)C2CCCN2C(=O)C(CC(C)C)NC(=O)C(C)C(=O)C(C(C)C)OC(=O)C[C@H]1O", "note": "(stereo not given in full)", "growth": "-30.8% (active)"}, {"smiles": "S=C=NCCc1ccccc1", "growth": "69.5% (inactive)"}, {"smiles": "O=C1CCC(=O)N1SC(Cl)(Cl)Cl", "growth": "110% (inactive)"}, {"smiles": "O=[N+]([O-])c1cc[n+]([O-])c2ccccc12", "growth": "-99.6% (active)"}, {"smiles": "O=C(CBr)Nc1ccccc1", "growth": "92.5% (inactive)"}, {"smiles": "CN(C)CC1(N)C(=O)NC(=O)NC1=O", "growth": "103% (inactive)"}, {"smiles": "C/C(=C\\c1ccc(Cl)c(Cl)c1)[N+](=O)[O-]", "growth": "-42.5% (active) and 114% (inactive)"}, {"smiles": "O=[N+]([O-])c1ccc(N(CCO)CCO)c2c1no[n+]2[O-]", "growth": "-25.8% (active)"}, {"smiles": "O=[N+]([O-])c1ccc(N2CCOCC2)c2c1no[n+]2[O-]", "growth": "-6.35% (active)"}, {"smiles": "C/C1=C\\[C@H](C)C[C@H](C)OC(=O)C[C@H](c2ccc(O)cc2)NC(=O)[C@@H](Cc2c(Br)[nH]c3ccccc23)N(C)C(=O)[C@H](C)NC(=O)[C@@H](C)C1", "growth": "-54.6% (active)"}, {"smiles": "COc1ccc(/C=C\\[N+](=O)[O-])cc1OC", "growth": "73.7% (inactive) and 80.5% (inactive)"}, {"smiles": "[O-][n+]1ccccc1S", "growth": "36.2% (inactive)"}, {"smiles": "COC12c3c(C)cc(O)c4c(=O)occ(c34)C(=O)C1C13COC(=O)c4c(O)cc(C)c(c41)C(=O)C2C3OC(C)=O", "note": "(stereo not given)", "growth": "100% (inactive)"}, {"smiles": "COC(=O)C1C(O)C(C)C(O)C(C)/C=C\\C=C(C)C(=O)Nc2c(C)c(OC(C)=O)c3c(c2O)C(=O)C(C)=C2OCOC(=C23)C(C)=CC(C)(O)C(O)C(C)C1O", "note": "(stereo not given)", "growth": "79.4% (inactive)"}, {"smiles": "C=C1C(=O)O[C@@H]2C[C@@H](C)[C@@H]3C=CC(=O)[C@@]3(C)[C@@H](O)[C@H]12", "growth": "-36.6% (active)"}, {"smiles": "CC/C(=C/c1ccc(OC)cc1)[N+](=O)[O-]", "growth": "62% (inactive)"}, {"smiles": "CCOP(=O)(OCC)/C(C#N)=C/c1ccc(Br)cc1", "growth": "98.4% (inactive)"}, {"smiles": "O=[N+]([O-])/C=C/c1ccc(Cl)cc1[N+](=O)[O-]", "growth": "10% (active)"}, {"smiles": "Oc1c(Cl)cc(Cl)c2ccccc12.[Cu+2]", "growth": "55.8% (inactive)"}, {"smiles": "CN(CCCl)c1ccc(/C=C/C2=[N+](C)c3ccccc3C2(C)C)cc1", "growth": "37.6% (inactive)"}, {"smiles": "Cc1ccc(NC(=O)CBr)cc1", "growth": "102% (inactive)"}, {"smiles": "COC(C(=O)C(O)C(C)O)C1Cc2cc3cc(OC4CC(OC(C)=O)C(OC5CC(O)C(OC)C(C)O5)C(C)O4)cc(O)c3c(O)c2C(=O)C1OC1CC(OC2CC(OC3CC(C)(O)C(OC(=O)C(C)C)C(C)O3)C(O)C(C)O2)C(O)C(C)O1", "note": "(stereo not given)", "growth": "-0.721% (active)"}]}, {"system": "SK-OV-3 ovarian", "assay": "NCI-60 one-dose screen, 48 h (100 = growth as untreated, 0 = no growth, -100 = all killed)", "settings": "10 µM", "values": [{"smiles": "Cn1c(O)c(N=O)c(=O)n(C)c1=O", "growth": "108% (inactive) and 104% (inactive)"}, {"smiles": "NNc1ccccc1", "growth": "99.6% (inactive)"}, {"smiles": "O=C1C=Cc2ccccc2C1=O", "growth": "71.9% (inactive)"}, {"smiles": "COc1cc(/C=C/[N+](=O)[O-])cc(Br)c1OC", "growth": "94.7% (inactive)"}, {"smiles": "C[C@]12CC[C@H]3[C@@H](CCC4=CC(=O)CC[C@@H]43)[C@@H]1CC[C@@H]2OC(=O)N(CCCl)N=O", "growth": "46.7% (inactive)"}, {"smiles": "Cc1cc(C(C)(C)c2ccc(O)c(C)c2)ccc1O", "growth": "102% (inactive)"}, {"smiles": "CC[C@@H](C)[C@@H]1NC(=O)C(NC(=O)C(CC(C)C)N(C)C(=O)C2CCCN2C(=O)C(C)O)C(C)OC(=O)C(Cc2ccc(OC)cc2)N(C)C(=O)C2CCCN2C(=O)C(CC(C)C)NC(=O)C(C)C(=O)C(C(C)C)OC(=O)C[C@H]1O", "note": "(stereo not given in full)", "growth": "-38.5% (active)"}, {"smiles": "S=C=NCCc1ccccc1", "growth": "122% (inactive)"}, {"smiles": "O=C1CCC(=O)N1SC(Cl)(Cl)Cl", "growth": "109% (inactive)"}, {"smiles": "O=[N+]([O-])c1cc[n+]([O-])c2ccccc12", "growth": "-18.4% (active)"}, {"smiles": "O=C(CBr)Nc1ccccc1", "growth": "113% (inactive)"}, {"smiles": "CN(C)CC1(N)C(=O)NC(=O)NC1=O", "growth": "98.2% (inactive)"}, {"smiles": "C/C(=C\\c1ccc(Cl)c(Cl)c1)[N+](=O)[O-]", "growth": "108% (inactive) and 96.6% (inactive)"}, {"smiles": "O=[N+]([O-])c1ccc(N(CCO)CCO)c2c1no[n+]2[O-]", "growth": "-35.8% (active)"}, {"smiles": "O=[N+]([O-])c1ccc(N2CCOCC2)c2c1no[n+]2[O-]", "growth": "7.59% (active)"}, {"smiles": "C/C1=C\\[C@H](C)C[C@H](C)OC(=O)C[C@H](c2ccc(O)cc2)NC(=O)[C@@H](Cc2c(Br)[nH]c3ccccc23)N(C)C(=O)[C@H](C)NC(=O)[C@@H](C)C1", "growth": "-20.9% (active)"}, {"smiles": "COc1ccc(/C=C\\[N+](=O)[O-])cc1OC", "growth": "106% (inactive) and 95.9% (inactive)"}, {"smiles": "[O-][n+]1ccccc1S", "growth": "91.1% (inactive)"}, {"smiles": "COC12c3c(C)cc(O)c4c(=O)occ(c34)C(=O)C1C13COC(=O)c4c(O)cc(C)c(c41)C(=O)C2C3OC(C)=O", "note": "(stereo not given)", "growth": "93.4% (inactive)"}, {"smiles": "COC(=O)C1C(O)C(C)C(O)C(C)/C=C\\C=C(C)C(=O)Nc2c(C)c(OC(C)=O)c3c(c2O)C(=O)C(C)=C2OCOC(=C23)C(C)=CC(C)(O)C(O)C(C)C1O", "note": "(stereo not given)", "growth": "108% (inactive)"}, {"smiles": "C=C1C(=O)O[C@@H]2C[C@@H](C)[C@@H]3C=CC(=O)[C@@]3(C)[C@@H](O)[C@H]12", "growth": "11.5% (inactive)"}, {"smiles": "CC/C(=C/c1ccc(OC)cc1)[N+](=O)[O-]", "growth": "104% (inactive)"}, {"smiles": "CCOP(=O)(OCC)/C(C#N)=C/c1ccc(Br)cc1", "growth": "97.4% (inactive)"}, {"smiles": "O=[N+]([O-])/C=C/c1ccc(Cl)cc1[N+](=O)[O-]", "growth": "99.2% (inactive)"}, {"smiles": "Oc1c(Cl)cc(Cl)c2ccccc12.[Cu+2]", "growth": "87.2% (inactive)"}, {"smiles": "CN(CCCl)c1ccc(/C=C/C2=[N+](C)c3ccccc3C2(C)C)cc1", "growth": "-3.38% (active)"}, {"smiles": "Cc1ccc(NC(=O)CBr)cc1", "growth": "86.1% (inactive)"}, {"smiles": "COC(C(=O)C(O)C(C)O)C1Cc2cc3cc(OC4CC(OC(C)=O)C(OC5CC(O)C(OC)C(C)O5)C(C)O4)cc(O)c3c(O)c2C(=O)C1OC1CC(OC2CC(OC3CC(C)(O)C(OC(=O)C(C)C)C(C)O3)C(O)C(C)O2)C(O)C(C)O1", "note": "(stereo not given)", "growth": "9.37% (active)"}]}]}
